A short description of the assay: NCI Yeast Anticancer Drug Screen. Data for the bub3 strain (AID 167). The settings on record: S. cerevisiae bub3 mutant strain, active compounds read high. How it is done: Growth inhibition of yeast strains with defined genetic alterations is measured as a screen for potential anti-cancer activity. Selected strains with alterations in DNA damage repair or cell cycle control were exposed to compounds and growth inhibition was measured relative to vehicle treated controls. The strain used in this assay is bub3

The mark [1] stands for this setting: at 5.0 µM (retest, dose inferred, filed as 0.5).
Where [2] appears, read: at 50.0 µM (retest, dose inferred, filed as 5.0).

About 79,000 compounds went through this panel and 15% of them were active in at least one assay; those are over-represented in the sample as a whole. Unmarked numbers belong to inactive results. The source made the active and inactive calls. Cut-off read from the data, not from the text of the source: active = growth inhibition above about 70%; inactive = the rest.

Drawing on PubChem BioAssay (NCI), this text covers growth inhibition for 14 molecules.

As to `Cc1ccc(NC(=O)COC(=O)c2cccc3c(=O)c4ccccc4[nH]c23)cc1`, the growth inhibition under setting [1] was 42%, the growth inhibition under setting [2] was 81% (active) and the growth inhibition (at 50.0 µM) was 72% (active).
As for `CN(C)C=NCCNc1ccc([N+](=O)[O-])cn1`, the growth inhibition was -70% under setting [1], -77% under setting [2] and 19.8% (at 50.0 µM).
In the case of `CCCCN(CC(O)c1ccc(Cl)cc1)c1ccccc1` (configuration not stated), the growth inhibition is 1% under setting [1], 98% (active) under setting [2] and 95% (active) (at 50.0 µM).
On to `CCN1/C(=C\c2cc(C)nc(-c3ccccc3)[n+]2C)C=Cc2ccccc21`, for which the growth inhibition under setting [1] was 64%, the growth inhibition under setting [2] is 99% (active) and the growth inhibition (at 50.0 µM) is 98.8% (active).
Consider `CCCCNCc1c(O)ccc2ccccc12`, for which the growth inhibition is 21% under setting [1], 99% (active) under setting [2] and 99% (active) (at 50.0 µM).
For the molecule `NCc1ccc(O)c(O)c1O`, the growth inhibition was -2% under setting [1], 82% (active) under setting [2] and 81.4% (active) (at 50.0 µM).
For `Cc1nc2c(cnn2C)cc1CCc1ccccc1`, in that order: 23%, 78% (active) and 76.1% (active).
Turning to `Nc1nc(Cc2ccccc2)nc(Cc2ccccc2)c1-c1ccccc1`, the growth inhibition runs as follows: under setting [1], 15%; under setting [2], 98% (active); (at 50.0 µM) 96% (active).
Regarding `O=C(/C=C/c1cc(O)c(O)cc1O)OCCc1ccccc1`, the growth inhibition runs as follows: under setting [1], 25%; under setting [2], 68%; (at 50.0 µM) 66%.
The like results for `COc1cc(NCC(C#N)C#N)ccc1N=Nc1ccc(Cl)cc1` were, in that order, -23%, 87% (active) and 79.5% (active).
The like results for `Cc1cc(Br)c2ccccc2c1N` were, in that order, 1%, 22% and 75% (active).
The like results for `O/N=C1/C(=C/c2ccc(Cl)c(Cl)c2)CCCC1C(NO)c1ccc(Cl)c(Cl)c1` (configuration not stated) were, in that order, -1%, 96% (active) and 21.6%.
Consider `O=C(O)CCC(=O)c1ccc2c(c1)CCCC2`, for which the growth inhibition is -16% under setting [1], -48% under setting [2] and 20.7% (at 50.0 µM).
Turning to `C[C@]12CC[C@H]3[C@@H](CCC4=CC(=O)CC[C@@]43C)[C@@H]1CC[C@@H]2O[Si](O[C@H]1CC[C@H]2[C@@H]3CCC4=CC(=O)CC[C@]4(C)[C@H]3CC[C@]12C)(O[C@H]1CC[C@H]2[C@@H]3CCC4=CC(=O)CC[C@]4(C)[C@H]3CC[C@]12C)c1ccccc1`, the growth inhibition runs as follows: under setting [1], 4%; under setting [2], 77% (active); (at 50.0 µM) 81.5% (active).
